Most compounds without a hit are left out; they make up all but 7.1% or so of the library.
SW480 rereplic: A quantitative high throughput screen for small molecules that induce DNA re-replication in SW480 colon adenocarcinoma cells | SW480 DNA re-replication, Hoechst DNA content imaging, 48 h | actives 1.8% (n = 340,000) | Potency, µM (titrated, usually from 46.1 µM), without a hit: at the top dose re-replication activation, hits mostly activators; also: potency is read from the fitted curve at half-maximal effect; % of control where 0% means no effect; nearly all actives have a fitted effect of over 55% in size
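Compounds, transferred as 23 nL by pin tool, were incubated with cells for 48 hr; DNA content per nucleus was then quantified by Hoechst staining and fluorescence plate imaging.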
ATXN2 expr inh: Primary qHTS for Inhibitors of ATXN expression; Potency, µM (series often up to 57 µM), for the others: at the top dose activity change, negative = inhibition, actives largely listed as inhibitors; actives 0.72% (n = 360,000); HEK-293 ATXN2-luciferase reporter, luminescence, 24 h; AID 1745845, 2022; also: potency is read from the fitted curve at half-maximal effect; % is scaled to controls: 0 for no effect and ±100 for the full control effect; nearly all actives have a fitted effect of over 55% in size
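ATXN2-luciferase reporter cells (luciferase flanked by upstream and downstream ATXN2 gene portions) were treated 24 h at 37 °C with compounds at up to 57 uM. SteadyGlo luminescence gave expression; GF-AFC fluorescence gave viability.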
MCF10A rerep: A quantitative high throughput screen for small molecules that induce DNA re-replication in MCF 10a normal breast cells | Potency, µM (highest dose often 46.1 µM), without a hit: top-dose activity, positive = re-replication, most hits filed as activators | actives 2.9% (n = 350,000) | AID 624296, 2012 | MCF 10A DNA re-replication, Hoechst nuclear intensity, 48 h; also: potency is read from the fitted curve at half-maximal effect; % of control where 0% means no effect; nearly all actives have a fitted effect of over 50% in size
ATXN viability: Viability Counterscreen for Primary qHTS for Inhibitors of ATXN expression | S2 cells (HEK-293 line with an ATXN2-luciferase reporter) viability, CellTiter-Fluor protease fluorescence, 24 h | Potency, µM (top dose mostly 56.7 µM), hits mostly cytotoxic | actives 0.49% (n = 400,000) | AID 651635, 2014; also: potency is read from the fitted curve at half-maximal effect; nearly all actives have a fitted effect of over 40% in size
IL1B secr inh: qHTS for Inhibitors of Inflammasome Signaling: IL-1-beta AlphaLISA Primary Screen | THP-1 LPS/ATP IL-1B secretion, AlphaLISA, 16 h; active compounds read low | activity change, % at 57.5 µM | actives 4.7% (n = 360,000) | AID 743279, 2014; in the data active = activity change below about -50%; inconclusive = mostly about -30% to -49%; also: % is scaled to controls: 0 for no effect and ±100 for the full control effect
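Secreted IL-1B measured by AlphaLISA bead assay after 16 h compound exposure of THP-1 cells; compounds (final up to 57.5 uM) added 1 h before LPS (250 ng/mL) and ATP (1.25 mM) stimulation; lower signal means less secretion.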
PINK1 expr mod: A Quantitative High throughput Screen to Identify Chemical Modulators of PINK1 Expression | actives 0.2% (n = 410,000) | Potency, µM (highest dose often 76.6 µM), for inactives: top-dose activation (PINK1 increase), actives largely listed as activators | PINK1 immunofluorescence, high-content cytometry, 24 h | AID 624263, 2012; active = well fitted activation curve with a large enough effect; inconclusive = small, poorly fitted or top-dose-only effect; cell line not stated here; also: potency is read from the fitted curve at half-maximal effect; % of control where 0% means no effect; nearly all actives have a fitted effect of over 65% in size
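PINK1 protein level read as immunofluorescence by microplate cytometer in a fixed, stained stable cell line after 24 h exposure to five compound concentrations, with CCCP as control.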
Starred values were filed as active, the others as inactive; i = inactive; ? = inconclusive; · = no result shown; ! = repeats disagree; [ ] = dose if it differs, or a comment. Unless noted, calls follow the shape of the dose curve; as a rule, active = well fitted curve in the direction sought with a large enough effect; inconclusive = small, poorly fitted or top-dose-only effect, or another doubt; inactive = no such curve, though single readings can be large; an effect the other way counts as inactive or inconclusive.

SMILES	SW480 rereplic	ATXN2 expr inh	MCF10A rerep	ATXN viability	IL1B secr inh	PINK1 expr mod
Cc1ccc(S(=O)(=O)c2c(N)n(Cc3ccco3)c3nc4ccccc4nc23)cc1	?	?	?	i	-7	4%
CCCS(=O)(=O)NC(=O)C1(C)CCCN(C(=O)c2ccccc2F)C1 (stereo unspecified)	·	7%	·	i	-71*	0%
O=C(/C=C/c1ccc(O)c(O)c1)c1ccc(S(=O)(=O)N2CCCCCC2)cc1	?	-21%	?	i	-74*	4%
CN1CCCC1CCOC(C)(c1ccccc1)c1ccc(Cl)cc1 (stereo unspecified)	7.1µM*	32µM*	13%	20µM*	?	2%
N#Cc1cc2c(nc1SCc1cccnc1)CCCCC2	-3%	15%	-1%	i	-66*	-1%[38.3 µM]
O=C(c1cnc2ccc3ccccc3c2c1)c1cc(F)ccc1O	3.7µM*	9%	?	i	28	1%
Cc1ccc(-n2ncc3c(=O)[nH]c(SCC(=O)N4CCOCC4)nc32)cc1	-5%	-6%	26µM*	i	15	1%
O=C(Nc1cccnc1Cl)c1cccs1	-15%	9%	-3%	?	-14	-1%
Cc1ccc2onc(CNC(=O)N3CCN(c4cccc(C)c4C)CC3)c2c1	·	?	·	?	·	-1%
Cc1cc(Br)ccc1NC(=O)c1sc2nc3n(c(=O)c2c1C)CCCC3	·	·	·	·	·	1%
O=C(NCC1CCCO1)C1CCN(C2CCN(CCCC3CCCC3)CC2)CC1 (stereo unspecified)	?	-24%	16µM*	i	-28	0%
CC(C)NC(=O)c1ccc(Cn2c(SCC(N)=O)nc3ccccc3c2=O)cc1	·	-34%	·	i	·	-4%
COc1ccccc1CNC(=O)CCC1N=C2c3ccccc3N=C(SCC(N)=O)N2C1=O (stereo unspecified)	·	·	·	·	·	-1%
CCS(=O)(=O)Nc1ccc(C2=NN(C(=O)c3ccco3)C(c3ccco3)C2)cc1 (stereo unspecified)	?	-14%	9.2µM*	?	-4	?
[O-][n+]1onc2c1CCc1c-2nn(-c2ccccc2Cl)[n+]1[O-]	2%	28µM*	8%	?	-74*	-2%[38.3 µM]
O=C(Nc1ccc(N2CCN(C(=O)c3ccccc3)CC2)c(Cl)c1)c1ccc(Br)o1	14%	?	?	?	-101*	-16%[38.3 µM]
O=C(N/N=C/c1cccs1)c1n[nH]c2c1CCC2	12µM*	?	8.2µM*	?	25	6%
CCOC(=O)c1[nH]c(C)c(CCC(=O)Nc2ccccc2C(=O)OC)c1C	·	0%	·	i	·	11%
Nc1nc(-c2ccc(NC(=O)c3ccco3)cc2)cs1	?	16µM*	10%	i	2	1%
CC(C)C(=O)C1=Cc2cccc([N+](=O)[O-])c2OC1N1CCOCC1 (stereo unspecified)	5%	6%	-9%	i	-60*	2%
Cc1c(C(=O)OC(C)C)sc(NC(=O)C2CCCO2)c1C(=O)OC(C)C (stereo unspecified)	15%	47%	13µM*	i	6	6%[38.3 µM]
Cc1c(CCOC(=O)c2ccc(Cl)cc2Cl)sc[n+]1CC(=O)c1ccccc1	4%	-13%	1%	?	-19	-2%
Cc1ccc2nc(SCC(=O)N3CCOc4ccc(CN5C[C@@H](C)O[C@@H](C)C5)cc4C3)[nH]c2c1	·	·	·	i	·	-1%
Cc1ccc(S(=O)(=O)CCC(=O)NCCN2C(=O)S/C(=C/c3ccc(F)cc3)C2=O)cc1	4%	18%	2%	?	-62*	-1%
COc1cc(/C=C/C(=O)O)cc(OC)c1O	7%	7%	5%	i	17	2%
SMILES	SW480 rereplic	ATXN2 expr inh	MCF10A rerep	ATXN viability	IL1B secr inh	PINK1 expr mod
COc1ccc(-n2nc(C(=O)Nc3ccc(Cl)cn3)c3c4ccccc4n(C)c3c2=O)cc1Cl	·	-2%	·	i	·	2%
O=C(Nc1cc(S(=O)(=O)N2CCOCC2)ccc1N1CCCC1)c1ccccc1F	·	·	·	i	-4	-1%
COc1ccc(OC)c(CNS(=O)(=O)c2c(C(=O)N3CCCCCC3)c(C)n(C)c2C)c1	·	8%	·	?	·	1%
CC1CCN(C(=O)Cn2cc(SCC(=O)NCc3ccc(F)cc3)c3ccccc32)CC1	·	·	·	·	·	0%
O=C(Nc1cccc2ccccc12)c1ccc([N+](=O)[O-])o1	?	·	5.8µM*	i	-97*	-1%
COc1cc(NC(=O)C(CCSC)NS(=O)(=O)c2ccc3c(c2)oc(=O)n3C)cc(OC)c1 (stereo unspecified)	·	·	·	·	·	0%
Brc1cc2c(cc1C1Nc3ccccc3C3C=CCC31)OCO2 (stereo unspecified)	16µM*	-12%	?	i	0	29%
COc1cccc(NC(=O)CN(C)CC(=O)NCC(=O)Nc2ccc(F)cc2)c1	-6%	·	4%	i	1	2%
CN(C)c1ccc(/C=C/c2nc3ccccc3c(=O)n2CCO)cc1	?	-4%	16µM*	·	-9	-1%
c1ccc(-n2cc(CN3CCC(N4CCOCC4)CC3)c(-c3ccc4c(c3)OCO4)n2)cc1	?	-26%	27%	i	-66*	0%
O=C(c1ccccc1)c1cc(Cl)ccc1N1C(=O)C=CC1=O	18µM*	-17%	?	?	-80*	7%
Cc1nn(Cc2ccc(Cl)cc2)c(C)c1NC(=O)c1cc(-c2ccco2)on1	4%	?	23µM*	?	40	13%
Cc1cc(C)c(S(=O)(=O)NCc2csc(-c3ccccc3)n2)c(C)c1	·	·	·	·	·	-1%
CN1CCc2nc3ccc(Cl)cc3c(-c3ccccc3Cl)c2C1	-13%	-16%	3%	i	-56*	1%

Screening results deposited in PubChem BioAssay by National Center for Advancing Translational Sciences (NCATS).
